# Bioassay records: PubChem BioAssay, National Center for Advancing Translational Sciences (NCATS)
# An excerpt weighted towards active compounds, which were near 2.4% of everything screened.
# Cruzain inh noDet: blocks cruzain activity in detergent-free assay | Potency, µM, for inactives: max response, negative = inhibition, usual class: inhibitors | P25779 | 200,000 tested, 2.3% active | purified cruzain, Z-FR-AMC fluorescence, no detergent | AID 1476;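 further: plate controls were enzyme without inhibitor for no effect and buffer without enzyme for full effect; nearly all actives have a fitted effect of over 40% in size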
# Target sequence (P25779 123-467 limits assumed): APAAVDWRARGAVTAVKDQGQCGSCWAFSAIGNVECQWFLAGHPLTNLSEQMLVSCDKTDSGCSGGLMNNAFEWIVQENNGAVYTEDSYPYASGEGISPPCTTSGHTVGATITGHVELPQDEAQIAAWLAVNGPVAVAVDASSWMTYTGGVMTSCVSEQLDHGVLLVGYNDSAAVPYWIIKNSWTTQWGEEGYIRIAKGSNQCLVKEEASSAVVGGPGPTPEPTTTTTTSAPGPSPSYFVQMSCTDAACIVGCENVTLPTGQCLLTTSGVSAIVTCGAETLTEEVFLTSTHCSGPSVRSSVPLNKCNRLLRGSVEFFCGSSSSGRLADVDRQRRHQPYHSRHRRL
#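 Purified cruzain at 1.5 nM, pre-incubated 15 min with compound at room temperature in 100 mM sodium acetate pH 5.5, 5 mM DTT, 0.00005% Triton X-100. Reaction started with 2 uM Z-FR-AMC; AMC fluorescence increase over 60 s gives rate.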
# Cruzain Triton: cruzain (T. cruzi) inhibition with detergent | purified cruzain, Z-FR-AMC fluorescence, 0.01% Triton | 200,000 tested, 0.43% active | Potency, µM, inactives show max response, negative = inhibition, hits mostly inhibitors | P25779;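 further: plate controls were neutral wells for no effect and buffer without enzyme for full effect; nearly all actives have a fitted effect of over 40% in size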
#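 Detergent-containing arm of a paired screen for aggregation-based inhibition: 0.01% Triton X-100 present. Cruzain at 1.5 nM cleaved 2 uM Z-FR-AMC at pH 5.5 with 5 mM DTT; AMC fluorescence gain over 60 s measured activity.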
# * = called active by the depositor; ? = inconclusive. The call rests on the fitted dose curve; in most records, active means well fitted curve in the direction sought with a large enough effect; inconclusive means small, poorly fitted or top-dose-only effect, or another doubt; inactive means no such curve, though single readings can be large; an effect the other way counts as inactive or inconclusive. Potency means the concentration at half of the fitted maximal effect.
SMILES,Cruzain inh noDet,Cruzain Triton
O=C(N/N=C/c1ccncc1)c1cccc(NC(=O)c2ccc(Cl)cc2)c1,-13.4%,28.2µM*
FC(F)(F)c1ccccc1Cl,-2.3%,4.5%
CC(=O)/C=C(\C)NCCNc1c(F)c(F)c(CO)c(F)c1F,-2.1%,2.8%
O=S(=O)(N/N=C1\CC(c2ccccc2)Oc2ccccc21)c1ccccc1 (stereo not drawn),-23.1%,-1.2%
N#C/C(=C\c1ccc(Oc2ccc(C(F)(F)F)cc2[N+](=O)[O-])cc1)c1nc2ccccc2[nH]1,?,1.7%
CC(=O)N1CCN(C(=S)c2ccc(N(C)C)cc2)CC1,11.8%,1.1%
CCOC(=O)c1cccc(NC(=O)c2cc3ccccn3n2)c1,-2.6%,-4.9%
COc1cccc(NC(=O)CSc2nc3c(c(-c4ccco4)c2C#N)CCCC3)c1,6.31µM*,5.9%
O=C(c1ccco1)[C@@H]1[C@@H]2C(=O)N(c3ccc(F)cc3)C(=O)[C@@H]2C2c3ccccc3C=CN21 (stereo partly drawn),-8.1%,-6.5%
CCOC(=O)c1cc(-c2ccccc2)sc1NC(=S)Nc1cc(C)ccn1,12.6µM*,6.8%
Cc1ccccc1CNC(=O)CCCn1c(=O)c2cccn2c2cccnc21,-5.4%,-4.8%
Oc1ccc(Br)cc1-c1cc(-c2ccccc2)n[nH]1,-15.3%,-14.1%
CC(=O)N1CCc2cc(Br)cc(S(=O)(=O)N3CCC(C(=O)Nc4ccc(C(C)C)cc4)CC3)c21,?,-6.3%
CCOC(=O)c1ccc(N2C(=O)c3n[nH]c(-c4ccco4)c3C2c2ccc(OCC)cc2)cc1 (stereo not drawn),13.6%,-29.2%
CC1(C)CC2C1CC[C@]1(C)CCC3C(C(=O)O)CC(=O)O[C@]32C1 (stereo partly drawn),21.3%,-7.4%
O=C(/C=C\c1ccc2c(c1)OCO2)Nc1nnc(SCC(=O)OCc2ccccc2)s1,5.01µM*,-0.4%
C[C@@]12C=CC(=O)C=C1CCC1C3CC(O)[C@@](O)(C(=O)CO)[C@]3(C)CC(O)[C@]12F (stereo partly drawn),-11.7%,0.1%
CC(=O)[C@@H]1[C@H]2[C@H](C(=O)[C@H]3OC[C@@H]2O3)[C@H]2C=Cc3ccccc3N21,?,-3.8%
O=C(N/N=C/c1cccc([N+](=O)[O-])c1)c1cc2c(ccc3ccccc32)o1,10µM*,-13.3%
COc1ccc(/C=C2\CCCC3C2=NC(=S)NC3c2ccc(OC)cc2)cc1 (stereo not drawn),25.1µM*,-5.0%
C/C(CCc1ccc2c(c1)OCO2)=N\N=C(/N)SC1CC(=O)N(c2ccccc2F)C1=O (stereo not drawn),15.8µM*,-29.2%
O=C(O)C[C@H]1OCC=C2CN3CC[C@@]45C6=CC(=O)C(=O)C([N+](=O)[O-])=C6N[C@H]4[C@H]1[C@H]2C[C@@H]35,3.2%,2.5%
C/C(=C/CCC(C)[C@H]1CC[C@@]2(C)C3=C(CC[C@]12C)[C@@]1(C)CCC(=O)C(C)(C)[C@@H]1CC3)C(=O)O (stereo partly drawn),25.1µM*,-6.1%
CCOC(=O)c1ccc(NC(=O)N2CCOc3ccccc32)cc1,10µM*,-3.2%
CCOC(=O)c1ccc(N2C(=O)c3[nH]nc(-c4ccc(OC)cc4)c3C2c2ccc(C)cc2)cc1 (stereo not drawn),25.1µM*,-2.4%
SMILES,Cruzain inh noDet,Cruzain Triton
O=C(CNC(=O)c1ccccc1)OCC(=O)N1c2ccccc2Sc2ccccc21,10µM*,10µM*
O=C(NCc1ccccc1Cl)c1cnc2sc(N3CCOCC3)nn2c1=O,-2.6%,3.4%
COc1cc2c(cc1OC)[C@@]13CCN4C=C5CCO[C@H]6CC(=O)N2[C@@H]1C6[C@H]5C[C@H]43 (stereo partly drawn),2.7%,3.1%
CC(=O)[C@@H]1[C@@H]2C(=O)N(C3CCCCC3)C(=O)[C@@H]2C2c3ccccc3C=CN21 (stereo partly drawn),-15.3%,1.4%
COc1cc(OC)cc(N2C(=O)N(CC(=O)c3ccc(F)cc3)c3ccccc3S2(=O)=O)c1,?,0.4%
Cc1cccc(C)c1OCc1nnc(SCC(=O)Nc2ccccc2F)o1,-9.3%,-4.7%
CCc1cccc(NC(=O)CSc2nc3c(c(=O)[nH]2)CCCC3)c1,25.1µM*,-1.4%
Cc1sc(NC(=O)CSc2nnc(COc3ccc(Cl)cc3)n2C)c(C#N)c1C,25.1µM*,0.5%
Cc1c(Cl)ccc2sc(NC(=O)c3ccc(S(=O)(=O)N4CCCc5ccccc54)cc3)nc12,?,0.8%
Cc1nn(C(=O)c2ccco2)c(C)c1CN1C(=O)c2ccccc2C1=O,-2.8%,2.4%
Cc1cc(C)cc(Nc2cc(C(=O)NC3CCC(C)CC3)c3ccccc3n2)c1 (stereo not drawn),-5.1%,-9.0%
O=c1c2cn[nH]c2[nH]c(=S)n1-c1cccc(Cl)c1,-3.8%,-14.2%
COc1ccc(NC(=O)c2ccc3ccccc3n2)cc1S(=O)(=O)Nc1ccccc1Cl,12.6µM*,-2.0%
CC1=C(C(=O)OCc2ccc3c(c2)OCO3)C(c2ccccc2)NC(=O)N1 (stereo not drawn),-5.7%,-3.8%
Cc1ccc(OCC(=O)Nc2ccc(S(=O)(=O)N(Cc3ccccc3)c3ccccc3)cc2)cc1,7.94µM*,1.5%
O=S(=O)(O)c1cc(N=[N+]([O-])c2cc(S(=O)(=O)O)c3ccccc3c2)cc2ccccc12,?,-18.5%
O=C(N/N=C/c1cccc([N+](=O)[O-])c1)c1ccc2c(c1)OCCO2,4.7%,-5.3%
O=C(c1cnc(N2CCCCC2)c2ccccc12)N1CCN(c2cccc(Cl)c2)CC1,-4.8%,-22.6%
CC(CCc1ccccc1)NC(=O)c1ccc(C(=O)NC(C)CCc2ccccc2)cc1 (stereo not drawn),25.1µM*,1.0%
CC(C)CC(=O)Nc1ccc(S(=O)(=O)Nc2cc3c(cc2N2CCOCC2)n(C)c(=O)c(=O)n3C)cc1,?,-3.1%
COc1cc([C@@H]2c3cc4c(cc3C(OC3OC5COC(C)OC5C(O)C3O)C3COC(=O)[C@@H]32)OCO4)cc(OC)c1O (stereo partly drawn),12.7%,3.8%
Cc1ccccc1-c1nccc(NCc2cccs2)n1,4.6%,8.4%
CC(C)c1ccc(N2C(=O)CS(=O)(=O)C23C(=O)N(Cc2cccc(F)c2)c2ccccc23)cc1 (stereo not drawn),2.51µM*,-3.0%
Cc1ccc(OCCSc2nc3ccc(NC(=O)c4cccs4)cc3s2)cc1,-0.3%,-1.6%
COc1ccc([C@@H](Nc2ncccn2)c2cc3c(cc2O)OCO3)cc1,18.9%,1.7%
SMILES,Cruzain inh noDet,Cruzain Triton
COC(=O)c1ccc(NC(=O)CSc2nnc(COc3c(C)cccc3C)o2)cc1,25.1µM*,4.9%
c1ccc(C2Nc3ccccc3-c3nc4ccccc4n32)cc1 (stereo not drawn),?,-1.4%
CCC(=O)Nc1ccc(Nc2ccccc2)cc1,-9.8%,0.1%
CCN(CC)c1ccc2cc(-c3nc(-c4ccc(OC)cc4)cs3)c(=O)oc2c1,10µM*,-5.7%
CC(C)C[C@@H](CC(=O)N[C@H](CC(=O)N[C@@H]1CCNC[C@H]1C(=O)N[C@H](CC(=O)N[C@@H](CCC(=O)O)CC(=O)O)Cc1ccccc1)C(C)C)NC(=O)[C@@H]1CCCC[C@H]1N,9.8%,6.4%
Cc1nnc(SCC(=O)N2c3ccccc3CC2C)s1 (stereo not drawn),5.1%,3.1%
CC(C)CCNC(=O)c1ccc2nc(Cc3ccccc3)oc2c1,-1.9%,-3.9%
Cc1ccc(-n2nnnc2SCC(=O)c2cc(C)n(CC3CCCO3)c2C)cc1 (stereo not drawn),12.1%,-0.6%
CN1CCN(c2ncc3nc(CCc4ccccc4)c(=O)n(Cc4ccc(F)cc4)c3n2)CC1,-4.0%,-6.8%
CCc1ccc(-c2cc(-c3n[nH]c(=S)n3CC)c3ccccc3n2)cc1,15.8µM*,-3.4%
CCCCOc1ccc(C(=O)Nc2cc(-c3ccc(C)cc3)no2)cc1,-7.1%,-2.0%
